# Measured values published in the supplement of paper PMC6555819.
# System: PPARg DBDmut:RXRa IVT, anti-PPARg (DBD mutation: PPARg1 K132A/R137A, NR concentration 270 nM, RXRa partner concentration 90 nM)
# Experiment: PBM binding z-score (relative to random genomic background probes); higher = stronger binding; sequences stand for … in GC…GCGATTGACAGCGTAGAATGAAGG
# Summary of the method: (§1)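 Custom Agilent 4×180K protein-binding microarrays carried double-stranded probes. Their 34-nt variable regions held direct-repeat seeds, single-nucleotide variants, half-site ablations and random human genomic background sequences. Arrays were incubated 1 h with ligand-free nuclear receptor dimers in PBS pH 7.4, 2% milk, 0.02% Triton X-100, 1 mM DTT, 0.2 mg/mL BSA and 0.4 mg/ml salmon testes DNA. Antibodies against each partner (one per run) detected binding, and scanned fluorescence was regression-normalized. Binding z-scores use random background probes as reference.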
row,Sequence,PBM binding z-score
1,CGTCCAAGGTCAAGGGTCAGTGAAGAGATGACGG,0.202
2,ATCGAAAGATCGACGAGGTGAGTATACACCGTTT,0.0625
3,TCTTGTAGATCAAGCAGGTTAAGATAGCCTGAGT,0.115
4,GCTACTAGTTGAAAGGGCAACCGAATGATTCTCG,0.246
5,TCCGACAGGTGAAGGTAACTCAGGTACGCAGTCG,-0.595
6,ATGTGTAGGTTAGCTGGGGTCATTCAGACTAGGC,1.93
7,TATACAGGGTCAATGGCCAGAGTACGAATGTCGA,1.48
8,CGTCAAAGTTCAATGTAACGTAACAGAAAGCAGC,1.4
9,ATATGTAGGTTACATCCGGGTCGTTCAGGCTATG,2.21
10,CCCTACGGGTCACTGACAGGTTATAGCATTTGGA,-0.15
11,AGTCAAAGTTCATCTAGGTAACGCAAGATATGCT,1.46
12,CGTCCAAGATCAATGCTAGGTCAGTGAAAGCATT,-0.261
13,TAGCCTAGGTCATTCAGGAGCCAGTATAGAAAGC,0.758
14,CCTGCTAGGTCAATGTTCAGCTAAAGCAGCTCGC,-0.21
15,TCCAGTAGGTTAGGGGCATTCAGAATGGCGTCGA,-0.472
16,TCGCGGAGGACACGAAGGTCAGAGCTTTCCAGAG,-0.818
17,CGAAGTAGGTCATCCAGGACAGTGAATACATTGA,3.1

# System: PPARg DBDmut IVT, anti-PPARg (DBD mutation: PPARg1 K132A/R137A, NR concentration 270 nM)
# Experiment: as above
# Summary of the method: as §1
row,Sequence,PBM binding z-score
1,TAGCCTAGGTCATGGGCCAGTAGACCACGCGAAC,0.107
2,ATCGAAAGGTCGAGGTGATTATAGAGAAAGGGAA,1.21
3,CTCGAAAGGTCGGTAGAGGTGAGTATACGGATAA,0.272
4,CCTAGTAGGCCAGGGTCACTCAAGCATTTCGCTT,-1.37
5,CCTTACGGGTCACTCCAGGCTATAGCATCGGAGT,-0.418
6,CGAACTAGGTCAAGGTCAGTGAATCTCCGCACGC,0.259
7,AGAACGAGGGCACGCTGAGTTCATAGCAGAGTAG,-0.0454
8,GCCACTGGGGCATCAGCAGGTTACCATAACTTAA,-0.59
9,ACTAGTTGGTCAGCTGAGATCACACACAATTCGG,0.509
10,ATTTACGGGTCAACGAGGTTATAGCACGCGTATA,2.5
11,TAGCCTAGGTCATTGGGCAAGTATAGTACGCATC,-0.561
12,TCTCGGAGTACACGAAGGTCAGAGCTTTCCAGAG,-1.48
13,AGAACGAGGGCACGGTGAGTTGATAGCAGAGTAG,0.552
14,TCAAGCAGGCCAGAGGGTCACTCAAGAGGTACGG,-1.55
15,CAAACTAGGTCACAGAGGCCAAAGTCCGTGCGTA,2.65
16,CGTCAAAGTACAACTAAGGTAACGTAAAGCACGC,0.398
17,TCTTGTAGATCAAGCAGGTTAAGAAAGCCTGAGT,0.401
18,TCATATAGGTAATACAGGTAAAAGTCGGCATCTA,1.94
19,AATACAGGGTCACTAGGCCAGAATAGGTACGAAT,1.79
20,CGAACTAGGTCATTGACAGGAGAGTGAATAGTAA,3.6

row,Sequence,PBM binding z-score
1,ATATGTAGGTTGTCGGGTCATTCAGTTTGCGCAT,1.67
2,TAGCCTGGGTCATGGGCCAGTATACCACGCGAAC,-1.17
3,CGTCCAAGGTCAAGGGTCAGTGAAGAGATGACGG,-0.0608
4,ATCGAAAGATCGACGAGGTGAGTATACACCGTTT,0.447
5,TCTTGTAGATCAAGCAGGTTAAGATAGCCTGAGT,0.351
6,GCTACTAGTTGAAAGGGCAACCGAATGATTCTCG,-0.547
7,TCCGACAGGTGAAGGTAACTCAGGTACGCAGTCG,-0.742
8,ATGTGTAGGTTAGCTGGGGTCATTCAGACTAGGC,2.25
9,TATACAGGGTCAATGGCCAGAGTACGAATGTCGA,1.03
10,CGTCAAAGTTCAATGTAACGTAACAGAAAGCAGC,0.705
11,ATATGTAGGTTACATCCGGGTCGTTCAGGCTATG,1.61
12,CCCTACGGGTCACTGACAGGTTATAGCATTTGGA,-0.444
13,AGTCAAAGTTCATCTAGGTAACGCAAGATATGCT,1.49
14,CGTCCAAGATCAATGCTAGGTCAGTGAAAGCATT,0.071
15,TAGCCTAGGTCATTCAGGAGCCAGTATAGAAAGC,0.0429
16,CCTGCTAGGTCAATGTTCAGCTAAAGCAGCTCGC,-0.461
17,TCCAGTAGGTTAGGGGCATTCAGAATGGCGTCGA,0.307
18,TCGCGGAGGACACGAAGGTCAGAGCTTTCCAGAG,-2.01
19,CGAAGTAGGTCATCCAGGACAGTGAATACATTGA,2.28

# System: PPARg homodimer (NR concentration 180 nM)
# Experiment: as above
# Summary of the method: as §1
row,Sequence,PBM binding z-score
1,TAGCCTAGGTCATGGGCCAGTAGACCACGCGAAC,0.936
2,ATCGAAAGGTCGAGGTGATTATAGAGAAAGGGAA,1.85
3,CTCGAAAGGTCGGTAGAGGTGAGTATACGGATAA,1.1
4,CCTAGTAGGCCAGGGTCACTCAAGCATTTCGCTT,0.886
5,CCTTACGGGTCACTCCAGGCTATAGCATCGGAGT,0.988
6,CGAACTAGGTCAAGGTCAGTGAATCTCCGCACGC,3.84
7,AGAACGAGGGCACGCTGAGTTCATAGCAGAGTAG,1.16
8,GCCACTGGGGCATCAGCAGGTTACCATAACTTAA,0.0359
9,ACTAGTTGGTCAGCTGAGATCACACACAATTCGG,-0.286
10,ATTTACGGGTCAACGAGGTTATAGCACGCGTATA,2.8
11,TAGCCTAGGTCATTGGGCAAGTATAGTACGCATC,1.19
12,TCTCGGAGTACACGAAGGTCAGAGCTTTCCAGAG,1.11
13,AGAACGAGGGCACGGTGAGTTGATAGCAGAGTAG,0.477
14,TCAAGCAGGCCAGAGGGTCACTCAAGAGGTACGG,0.379
15,CAAACTAGGTCACAGAGGCCAAAGTCCGTGCGTA,3.4
16,CGTCAAAGTACAACTAAGGTAACGTAAAGCACGC,0.606
17,TCTTGTAGATCAAGCAGGTTAAGAAAGCCTGAGT,0.138
18,TCATATAGGTAATACAGGTAAAAGTCGGCATCTA,1.08
19,AATACAGGGTCACTAGGCCAGAATAGGTACGAAT,2.05
20,CGAACTAGGTCATTGACAGGAGAGTGAATAGTAA,1.32

row,Sequence,PBM binding z-score
1,ATATGTAGGTTGTCGGGTCATTCAGTTTGCGCAT,2.56
2,TAGCCTGGGTCATGGGCCAGTATACCACGCGAAC,1.52
3,CGTCCAAGGTCAAGGGTCAGTGAAGAGATGACGG,5
4,ATCGAAAGATCGACGAGGTGAGTATACACCGTTT,-0.719
5,TCTTGTAGATCAAGCAGGTTAAGATAGCCTGAGT,0.386
6,GCTACTAGTTGAAAGGGCAACCGAATGATTCTCG,0.922
7,TCCGACAGGTGAAGGTAACTCAGGTACGCAGTCG,-0.0885
8,ATGTGTAGGTTAGCTGGGGTCATTCAGACTAGGC,3.23
9,TATACAGGGTCAATGGCCAGAGTACGAATGTCGA,1.97
10,CGTCAAAGTTCAATGTAACGTAACAGAAAGCAGC,2.6
11,ATATGTAGGTTACATCCGGGTCGTTCAGGCTATG,1.23
12,CCCTACGGGTCACTGACAGGTTATAGCATTTGGA,2.79
13,AGTCAAAGTTCATCTAGGTAACGCAAGATATGCT,3.03
14,CGTCCAAGATCAATGCTAGGTCAGTGAAAGCATT,0.835
15,TAGCCTAGGTCATTCAGGAGCCAGTATAGAAAGC,0.878
16,CCTGCTAGGTCAATGTTCAGCTAAAGCAGCTCGC,1.39
17,TCCAGTAGGTTAGGGGCATTCAGAATGGCGTCGA,1.01
18,TCGCGGAGGACACGAAGGTCAGAGCTTTCCAGAG,1.37
19,CGAAGTAGGTCATCCAGGACAGTGAATACATTGA,2.17
